“And” between values parts separate entries of the source, which are not always exact repeats. Equal values may be shown once. The whole screen tested about 5,500 compounds, of which about 2,000 (36%) were called active. Inconclusive results (about 18%) are left out. No stated cut-off is given here; in the data, active means normalized growth mostly below about 0.91 (no sharp cut-off); inconclusive means no clear call, values can overlap the other calls; inactive means mostly above about 0.92. The list shows a part of the results.
Experiment: chemical genetic growth profiling, strain panel (AID 1159580);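 further: tested at 20 µM; growth read once vehicle control cultures reached saturation at 30 °C; 1 = growth at the plate median or of vehicle wells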
Conditions: growth OD

Measured: normalized growth

CC1(C)C2(Cl)C(Cl)C(Cl)C(Cl)(C(Cl)Cl)C1(Cl)C2Cl (configuration not stated)
active: S. cerevisiae deletion strains, locus YLR418C, strain cdc73, stronger effect = lower value 0.755 | S. cerevisiae deletion strains, locus YNL307C, strain MCK1, stronger effect = lower value 0.544 | S. cerevisiae deletion strains, locus YOR184W, strain ser1, stronger effect = lower value 0.809 | S. cerevisiae deletion strains, locus YPR163C, strain tif3, stronger effect = lower value 0.91
inactive: S. cerevisiae deletion strains, locus YAL013W, strain DEP1, stronger effect = lower value 0.98 | S. cerevisiae deletion strains, locus YBR021W, strain FUR4, stronger effect = lower value 0.985 | S. cerevisiae deletion strains, locus YBR229C, strain ROT2, stronger effect = lower value 0.985 | S. cerevisiae deletion strains, locus YCL029C, strain bik1, stronger effect = lower value 0.982 | S. cerevisiae deletion strains, locus YDL035C, strain GPR1, stronger effect = lower value 0.947 | S. cerevisiae deletion strains, locus YDL074C, strain BRE1, stronger effect = lower value 0.918 | S. cerevisiae deletion strains, locus YDL101C, strain DUN1, stronger effect = lower value 0.982 | S. cerevisiae deletion strains, locus YDL134C, strain PPH21, stronger effect = lower value 0.981 | S. cerevisiae deletion strains, locus YDL185W, strain tfp1, stronger effect = lower value 0.976 | S. cerevisiae deletion strains, locus YDL192W, strain arf1, stronger effect = lower value 0.98 | S. cerevisiae deletion strains, locus YDR101C, strain arx1, stronger effect = lower value 0.993 | S. cerevisiae deletion strains, locus YDR150W, strain NUM1, stronger effect = lower value 0.994 | S. cerevisiae deletion strains, locus YDR162C, strain NBP2, stronger effect = lower value 0.968 | S. cerevisiae deletion strains, locus YDR318W, strain mcm21, stronger effect = lower value 0.95 | S. cerevisiae deletion strains, locus YDR388W, stronger effect = lower value 0.964 | S. cerevisiae deletion strains, locus YDR502C, strain sam2, stronger effect = lower value 0.957 | S. cerevisiae deletion strains, locus YEL061C, strain CIN8, stronger effect = lower value 0.992 | S. cerevisiae deletion strains, locus YER110C, stronger effect = lower value 0.984 | S. cerevisiae deletion strains, locus YER155C, strain BEM2, stronger effect = lower value 1 | S. cerevisiae deletion strains, locus YER167W, strain BCK2, stronger effect = lower value 0.975 | S. cerevisiae deletion strains, locus YGL078C, strain dbp3, stronger effect = lower value 0.982 | S. cerevisiae deletion strains, locus YGL086W, strain mad1, stronger effect = lower value 0.962 | S. cerevisiae deletion strains, locus YGL248W, strain PDE1, stronger effect = lower value 0.979 | S. cerevisiae deletion strains, locus YGR078C, strain PAC10, stronger effect = lower value 0.94 | S. cerevisiae deletion strains, locus YGR135W, strain pre9, stronger effect = lower value 0.951 | S. cerevisiae deletion strains, locus YGR229C, strain SMI1, stronger effect = lower value 0.865 | S. cerevisiae deletion strains, locus YGR252W, strain gcn5, stronger effect = lower value 0.956 | S. cerevisiae deletion strains, locus YHR030C, strain SLT2, stronger effect = lower value 0.995 and 0.96 | S. cerevisiae deletion strains, locus YHR079C, strain IRE1 (second series), stronger effect = lower value 0.975 | S. cerevisiae deletion strains, locus YHR079C, strain IRE1, stronger effect = lower value 0.946 | S. cerevisiae deletion strains, locus YHR094C, strain hxt1, stronger effect = lower value 0.981 | S. cerevisiae deletion strains, locus YHR129C, strain ARP1, stronger effect = lower value 0.984 | S. cerevisiae deletion strains, locus YHR200W, strain rpn10, stronger effect = lower value 0.979 | S. cerevisiae deletion strains, locus YIL066C, strain RNR3, stronger effect = lower value 0.891 | S. cerevisiae deletion strains, locus YIL073C, strain SPO22, stronger effect = lower value 0.829 | S. cerevisiae deletion strains, locus YIL125W, strain kgd1, stronger effect = lower value 0.981 | S. cerevisiae deletion strains, locus YIR030C, strain dcg1, stronger effect = lower value 0.978 | S. cerevisiae deletion strains, locus YJL095W, strain BCK1, stronger effect = lower value 0.954 and 0.978 | S. cerevisiae deletion strains, locus YJL134W, strain LCB3, stronger effect = lower value 0.991 | S. cerevisiae deletion strains, locus YJL168C, strain set2, stronger effect = lower value 0.978 | S. cerevisiae deletion strains, locus YJL187C, strain SWE1 (second series), stronger effect = lower value 0.983 | S. cerevisiae deletion strains, locus YJR043C, strain POL32, stronger effect = lower value 1.01 | S. cerevisiae deletion strains, locus YJR066W, strain TOR1, stronger effect = lower value 0.935 | S. cerevisiae deletion strains, locus YJR075W, strain HOC1, stronger effect = lower value 0.954 | S. cerevisiae deletion strains, locus YKL009W, strain mrt4, stronger effect = lower value 0.971 | S. cerevisiae deletion strains, locus YKL068W, stronger effect = lower value 0.971 | S. cerevisiae deletion strains, locus YKL085W, strain MDH1 (second series), stronger effect = lower value 0.968 | S. cerevisiae deletion strains, locus YKL085W, strain MDH1, stronger effect = lower value 0.968 | S. cerevisiae deletion strains, locus YKL190W, strain CNB1, stronger effect = lower value 0.989 | S. cerevisiae deletion strains, locus YKR001C, strain vps1, stronger effect = lower value 0.932 | S. cerevisiae deletion strains, locus YLR039C, strain RIC1, stronger effect = lower value 0.79 | S. cerevisiae deletion strains, locus YLR058C, strain SHM2, stronger effect = lower value 0.978 | S. cerevisiae deletion strains, locus YLR102C, strain apc9, stronger effect = lower value 0.986 | S. cerevisiae deletion strains, locus YLR113W, strain HOG1, stronger effect = lower value 0.948 | S. cerevisiae deletion strains, locus YLR262C, strain YPT6, stronger effect = lower value 0.768 | S. cerevisiae deletion strains, locus YLR268W, strain sec22, stronger effect = lower value 0.956 | S. cerevisiae deletion strains, locus YLR330W, strain CHS5, stronger effect = lower value 0.992 | S. cerevisiae deletion strains, locus YLR342W, strain FKS1 (second series), stronger effect = lower value 0.893 | S. cerevisiae deletion strains, locus YLR371W, strain rom2, stronger effect = lower value 0.986 | S. cerevisiae deletion strains, locus YML016C, strain PPZ1, stronger effect = lower value 0.984 | S. cerevisiae deletion strains, locus YML032C, strain rad52, stronger effect = lower value 0.954 | S. cerevisiae deletion strains, locus YML124C, strain tub3, stronger effect = lower value 0.982 | S. cerevisiae deletion strains, locus YMR078C, strain ctf18, stronger effect = lower value 0.961 | S. cerevisiae deletion strains, locus YMR223W, strain ubp8, stronger effect = lower value 0.939 | S. cerevisiae deletion strains, locus YMR263W, strain SAP30, stronger effect = lower value 0.993 | S. cerevisiae deletion strains, locus YMR307W, strain GAS1, stronger effect = lower value 0.887 | S. cerevisiae deletion strains, locus YNL067W, strain RPL9B, stronger effect = lower value 0.987 | S. cerevisiae deletion strains, locus YNL128W, strain TEP1, stronger effect = lower value 0.993 | S. cerevisiae deletion strains, locus YNL153C, strain GIM3, stronger effect = lower value 0.986 | S. cerevisiae deletion strains, locus YNL183C, strain NPR1, stronger effect = lower value 0.943 | S. cerevisiae deletion strains, locus YNL233W, strain BNI4, stronger effect = lower value 0.989 | S. cerevisiae deletion strains, locus YNL250W, strain rad50, stronger effect = lower value 0.969 | S. cerevisiae deletion strains, locus YNL271C, strain bni1, stronger effect = lower value 0.97 | S. cerevisiae deletion strains, locus YNL298W, strain CLA4, stronger effect = lower value 0.971 | S. cerevisiae deletion strains, locus YNL322C, strain KRE1, stronger effect = lower value 0.994 | S. cerevisiae deletion strains, locus YNR052C, strain pop2, stronger effect = lower value 0.963 | S. cerevisiae deletion strains, locus YOL006C, strain TOP1, stronger effect = lower value 0.867 | S. cerevisiae deletion strains, locus YOL012C, strain htz1 0.99 | S. cerevisiae deletion strains, locus YOL147C, strain pex11, stronger effect = lower value 0.982 | S. cerevisiae deletion strains, locus YOR061W, strain CKA2, stronger effect = lower value 0.994 | S. cerevisiae deletion strains, locus YOR069W, strain VPS5, stronger effect = lower value 0.984 | S. cerevisiae deletion strains, locus YOR136W, strain idh2, stronger effect = lower value 0.966 | S. cerevisiae deletion strains, locus YOR144C, strain elg1, stronger effect = lower value 0.981 | S. cerevisiae deletion strains, locus YOR231W, strain MKK1, stronger effect = lower value 0.964 | S. cerevisiae deletion strains, locus YOR316C, strain cot1, stronger effect = lower value 0.977 | S. cerevisiae deletion strains, locus YPL055C, strain LGE1, stronger effect = lower value 0.96 | S. cerevisiae deletion strains, locus YPL241C, strain CIN2, stronger effect = lower value 0.993 | S. cerevisiae deletion strains, locus YPL256C, strain CLN2, stronger effect = lower value 0.9 | S. cerevisiae deletion strains, locus YPR119W, strain clb2, stronger effect = lower value 0.976 | S. cerevisiae deletion strains, locus YPR141C, strain kar3, stronger effect = lower value 0.957 | S. cerevisiae deletion strains, locus YPR167C, strain met16, stronger effect = lower value 0.974 | S. cerevisiae deletion strains, strain wtn01, stronger effect = lower value 0.966 | S. cerevisiae strains, strain wild type, stronger effect = lower value 0.986
